High-throughput results (PubChem)
Pf Dd2 inh – Plasmodium falciparum Dd2 growth inhibition | P. falciparum Dd2 growth, SYBR Green, 72 h | 4.3% of 120,000 active | Potency, µM (highest dose often 28.9 µM), usual class: inhibitors; active = well fitted inhibition curve with a large enough effect; also: nearly all actives have a fitted effect of over 65% in size
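Readout: SYBR Green fluorescence, 485 nm excitation, 535 nm emission, after ~16 h lysis at 37C. Before that, Dd2-infected red cells (2.5% hematocrit) grew 72 h with compound, 29 uM top final concentration.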
Of the large screens only hits and unclear results are named; the others gave an inactive call. This is one part of a sample in which hits are shown more often than they occur.

O=C(NC1CC1)[C@@H]1CN(Cc2cccnc2)C[C@H]1CO	none
O=C(NC1CCCN(c2cc(-c3ccc(F)cc3)[nH]n2)C1)c1ccc2nc[nH]c2c1 (stereo not drawn)	none
CCN(Cc1ccccc1)c1nc2c(S(=O)(=O)c3ccccc3)nnn2c2ccc(Cl)cc12	Pf Dd2 inh 6.3µM
COc1cccc(CN2C(=O)OC3(CCN(C(C)=O)CC3)C2(C)c2cccnc2)c1 (stereo not drawn)	none
CC(C)c1ccc(Nc2c(-c3ccccn3)nc3ccccn23)cc1	Pf Dd2 inh 4.47µM
O=C(NC[C@H]1OC[C@@H](NC2CCCC2)[C@@H]1O)Nc1ccccc1	none
Cc1ccc(SCC(=O)Nc2ccc3oc(-c4cccc(C)c4)nc3c2)cc1	none
Cc1ccc(Cl)cc1NC(=O)N1CCC(n2cnnc2C2CC2)C1 (stereo not drawn)	none
COc1ccc(CN2CCC(N3CCOCC3=O)CC2)cc1	none
CC(C)NC(=O)NC[C@H]1OC[C@@H](NCc2ncc[nH]2)[C@@H]1O	none
CC(C)(O)C1CCCN(C(=O)c2cc(COc3ccccc3F)[nH]n2)C1 (stereo not drawn)	none
Cn1cccc1C(=O)N1C[C@@H](NC(=O)NC2CCCCC2)C[C@H]1C(=O)N[C@H](Cc1c[nH]c2ccccc12)C(N)=O	none
CN(C)c1ccc(CN2CCNc3cc(Nc4ccccc4)ncc3C2)cc1	Pf Dd2 inh 5.6µM
Cc1ccc(C(=O)Nc2nc3ccc(S(=O)(=O)N4CCCC4)cc3s2)cc1	none
CC(C)C(=O)NCC1Cn2cccc2C(=O)N1Cc1ccccc1 (stereo not drawn)	none
O=C(c1ccco1)N1CC2CC(C1)[C@H]1CCCC(=O)N1C2 (stereo partly drawn)	none
O=C(NCc1ccco1)N1CCCC2(C1)Nc1cccnc1NC2=NCc1ccccc1 (stereo not drawn)	none
CC(C)CC(=O)Nc1cccc(-c2nc3ccccc3[nH]2)c1	none
COc1cccc(CC(=O)NCC(=O)N2CCCCCCNC(=O)CC2c2ccccc2)c1 (stereo not drawn)	none
Cc1ccnc(C(NC(=O)CCc2cc3n(n2)CCCNC3)C2CC2)c1 (stereo not drawn)	none
O=C(Nc1ccccc1)N1CCC(c2nnc3n2CCNC3)CC1	none
Cc1ccc(NC(=O)N2CCc3c([nH]c4ccccc34)C2c2ccccc2F)c(Cl)c1 (stereo not drawn)	Pf Dd2 inh 10µM
O=C([C@@H]1C[C@H](Oc2cccnc2)CN1C(=O)CCc1ccccc1)N1CCOCC1	none
CCC1(N2CCN(C(=O)c3ccc(C(F)(F)F)cc3)CC2)CCN(S(C)(=O)=O)C1 (stereo not drawn)	none
CCc1cccc(C)c1NC(=O)C1CCN(S(=O)(=O)c2cccc3nonc23)CC1	none
CCc1cc(NCCNC(=O)c2ccccc2Cl)n2nccc2n1	none
O=C(NC1CCN(Cc2ccccc2)CC1)c1cc2c(s1)CN(C1CCCC1)C2	Pf Dd2 inh 7.08µM
CCOc1ccccc1NC(=O)c1c(NCc2sccc2C)sc2c1CCC(C)C2 (stereo not drawn)	Pf Dd2 inh 5.6µM
CCCNC(=O)CN1C(=O)NC(c2ccccc2OC)C2=C1COC2=O (stereo not drawn)	none
CN1C[C@@H](NC(=O)c2ccc(F)cc2)C[C@H]1c1nc(-c2cncnc2)no1	none
CN(C)CC1(O)CCCN(Cc2ccc(-c3ccc(Cl)cc3)o2)C1 (stereo not drawn)	none
C[C@@]1(O)CCN(C(=O)c2ccc(C(=O)N3CCOCC3)cc2)C[C@@H]1O	none
CCC(C)Nc1sc(S(=O)(=O)CC)nc1S(=O)(=O)c1ccc(C)cc1 (stereo not drawn)	Pf Dd2 inh 12.6µM
Cc1ccccc1-c1nc2cnccn2c1NCCC(=O)N1CCCCC1	none
COc1ccccc1N1CCN(C(=O)C2CCN(S(=O)(=O)c3cccc4nonc34)CC2)CC1	none
CCOc1ccccc1NC(=O)N1CCCn2nc(C)cc21	none
CC(=O)NC[C@@H]1C=C(C)[C@H](Cc2nnc(-c3cncn3C)o2)C[C@H]1C(C)C	none
CCCN(CC1CC1)C(=O)c1c(OCC2CC2)cc(=O)n2c1CCCCC2	none
COc1ccc(Nc2nc(-c3c(C)noc3C)cc3cc(CO)oc23)cc1OC	Pf Dd2 inh 7.94µM
COc1cccc(S(=O)(=O)N2CCCN(C)c3ccccc32)c1	none
FC(F)(F)CN1C2CCC1CN(c1ncc(C(F)(F)F)cn1)C2	none
CCN1c2cc(C(=O)Nc3ccc(OC)c(OC)c3)ccc2C(=O)N2CCCCCC21 (stereo not drawn)	none
Cc1ccnn1CCC(=O)N1CC[C@H](N2CCN(C)CC2)[C@H](CCC(=O)O)C1	none
O=C(O)C1CCc2nnc(C3CCN(C(=O)c4ccc5c(c4)OCO5)CC3)n21 (stereo not drawn)	none
Cc1ccc(C2Cn3nnc(C(=O)N4CCC(C(=O)NC5CCC(C)CC5)CC4)c3CO2)cc1 (stereo not drawn)	none
Cc1cn2nc(C(=O)Nc3ccccc3F)cc2c(N(C)Cc2ccccc2)n1	Pf Dd2 inh 7.94µM
O=C1COc2ccc(NCc3cccs3)nc2CN1Cc1ccc(C(F)(F)F)cc1	none
COc1ccc(C(Nc2ccccn2)c2ccc3ccc(C)nc3c2O)cc1C (stereo not drawn)	none
COc1ccc(CCc2nc3nccc(-c4cc(OC)c(OC)c(OC)c4)n3n2)cc1	none
COc1ccc(N2C(=O)CSC23C(=O)N(CC(N)=O)c2ccccc23)cc1 (stereo not drawn)	none
O=C(CN1C(=O)NC(c2ccc(Cl)cc2)C2=C1COC2=O)Nc1ccc2c(c1)CCC2 (stereo not drawn)	none
Cc1ccccc1-c1nccn2c(C3CN(C(=O)c4cc5ccccc5[nH]4)C3)ncc12	Pf Dd2 inh 11µM
CCCN1C(=O)c2[nH]nc(-c3ccccc3)c2C1c1cccc(O)c1 (stereo not drawn)	none
COC(=O)[C@H](NC(=O)[C@@H]1[C@@H](NC(=O)Nc2cccc(SC)c2)CCN1C(=O)c1cccn1C)C(C)C	none
CCOc1c(Br)cc(C2CC(=O)Nc3cc4c(cc32)OCO4)cc1OC (stereo not drawn)	Pf Dd2 inh 3.2µM
COc1ccc(C2(c3nc(C4CC(=O)N(C5CCCCC5)C4)no3)CC2)cc1 (stereo not drawn)	Pf Dd2 inh 11µM
C[S+](=O)([O-])N1CC2ON=C(C(=O)NCCc3ccc(Cl)cc3)C2C1 (stereo not drawn)	none
Cc1ccc(C(=O)Nc2cccc(O)c2)cc1S(=O)(=O)N1CCCCCC1	none
COc1cccc(CC(=O)N2CCC3(CC2)CC(N(C(=O)NC(C)C)C2CC2)CCO3)c1 (stereo not drawn)	none
O=C(Cc1ccccc1)N1CCCN(c2cc(-c3ccc(Br)cc3)[nH]n2)CC1	none
C[S+](=O)([O-])c1ccc(-c2nc(C(=O)NCc3ccc(F)cc3)n3ccncc23)cc1	Pf Dd2 inh 11µM
O=C(Cc1cccc(F)c1)N1CCC(n2cc(-c3nc(-c4ccccc4)no3)nn2)CC1	none
Cc1cccc(C)c1OCc1nc2c3c(-c4ccccc4)c(-c4ccccc4)oc3ncn2n1	none
O=C(NC1CCCN(c2nc3ncccc3o2)C1)c1ccccc1Cl (stereo not drawn)	none
O=C(O)C1Cn2cccc2C(=O)N1Cc1cccnc1 (stereo not drawn)	none
COc1cccc(CNC(=O)c2ccc3c(c2)c(C)c(C)n3Cc2ccccc2)c1	none
Cc1nc(C)c(C(=O)N2CCC(c3noc(-c4cnccn4)n3)C2)s1 (stereo not drawn)	none
CCNC(=O)NC[C@@H]1C=C(C)[C@H](CC(=O)NCCN2CCOCC2)C[C@H]1C(C)C	none
O=C(c1cccnc1)N1CCC(Oc2ccccc2)C1 (stereo not drawn)	none
O=C(C1CC1)N1CC[C@H]2COC(=O)N2c2ccccc2C1	none
COC[C@H]1NC(=O)CC[C@H]1C(=O)N1CCCc2ccccc21	none
CCN1c2cc(C(=O)Nc3ccc(F)cc3F)ccc2C(=O)N2CCCCCC21 (stereo not drawn)	none
